Bioassay records: PubChem BioAssay, National Center for Advancing Translational Sciences (NCATS)
The list is not random: actives were taken first. Their share in the collection is about 3.4%.
AmpC no deterg: qHTS Inhibitors of AmpC Beta-Lactamase (assay without detergent); P00811; Potency, µM (series often up to 57.1 µM), actives largely listed as inhibitors; AmpC nitrocefin hydrolysis, absorbance 480 nm, 0.0001% Triton; hit rate 0.52% among 330,000; also: nearly all actives have a fitted effect of over 20% in size
Target sequence (P00811 whole entry, looked up): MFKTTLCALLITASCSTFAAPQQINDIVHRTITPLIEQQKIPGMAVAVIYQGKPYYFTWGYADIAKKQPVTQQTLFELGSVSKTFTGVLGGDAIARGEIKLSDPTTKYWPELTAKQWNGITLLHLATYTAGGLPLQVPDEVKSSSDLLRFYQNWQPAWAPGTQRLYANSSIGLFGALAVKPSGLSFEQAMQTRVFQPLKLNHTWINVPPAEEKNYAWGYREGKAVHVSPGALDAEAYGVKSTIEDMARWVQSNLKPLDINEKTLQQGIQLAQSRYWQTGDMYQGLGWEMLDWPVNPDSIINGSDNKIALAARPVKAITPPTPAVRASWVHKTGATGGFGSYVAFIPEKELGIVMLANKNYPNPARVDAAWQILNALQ
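20 mM phosphate pH 7.0 + 0.01% (detergent screen) or 0.0001% Triton X-100; 5.3 nM AmpC reagent; cpd preinc 15 min RT; nitrocefin (800 uM stock) to start; A480 q20 s × 4 min; Activity was normalised to no-enzyme and no-compound control wells.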
Sm TGR block: qHTS Assay for the Inhibitors of Schistosoma Mansoni Peroxiredoxins; purified TGR, DTNB reduction, TNB absorbance 405 nm; Potency, µM (highest dose often 114 µM), most hits filed as inhibitors; hit rate 3% among 360,000; also: nearly all actives have a fitted effect of over 60% in size
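First, TGR (20 nM dispensed) and NADPH were mixed with compound. Second, a 15 min room-temperature incubation followed. Third, further NADPH and then DTNB were added to start the reaction. Finally, TNB absorbance was monitored kinetically.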
AmpC detergent: qHTS Inhibitors of AmpC Beta-Lactamase (assay with detergent); AmpC hydrolysis of nitrocefin, absorbance 480 nm, 0.01% Triton; Potency, µM (doses to about 114 µM), hits mostly inhibitors; hit rate 0.041% among 370,000; AID 485294, 2010; P00811; also: nearly all actives have a fitted effect of over 25% in size
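20 mM phosphate pH 7.0 + 0.01% (detergent screen) or 0.0001% Triton X-100; 5.3 nM AmpC reagent; cpd preinc 15 min RT; nitrocefin (800 uM stock) to start; A480 q20 s × 4 min; Activity was normalised to no-enzyme and no-compound control wells.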
FBPA Giardia inh: qHTS Assay for Inhibitors of Fructose-1,6-bisphosphate Aldolase from Giardia Lamblia | A8B2U2 | hit rate 0.71% among 290,000 | Potency, µM (doses to about 59.6 µM), usual class: inhibitors | purified Giardia FBPA; also: nearly all actives have a fitted effect of over 55% in size
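Giardia FBPA (40 nM reagent) was preincubated 10 min at RT with compound (up to 57.5 uM final), then substrate plus GAPDH/TPI/NAD/arsenate coupling system with diaphorase/resazurin was added; resorufin fluorescence (525/598 nm) was read after 20 min.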
RE007 growth inh: qHTS Assay for Inhibitors of the HIV-1 protein Vpr; S. pombe RE007 Vpr strain, BacTiter-Glo ATP luminescence, 24 h; Potency, µM (top dose mostly 92.2 µM), usual class: inhibitors; hit rate 0.21% among 360,000; AID 651644, 2012; active = well fitted falling curve with a large enough effect; inconclusive = small, poorly fitted or top-dose-only effect; inactive = no such curve, though single readings can be large or run the other way; also: nearly all actives have a fitted effect of over 50% in size
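Fission yeast strain RE007, carrying one chromosomally integrated HIV-1 vpr copy, was seeded at OD 0.01 in PMG+AL medium with 23 nL pinned compound. After 24 h at 30 °C and 99% humidity, viability was read by BacTiter-Glo luminescence.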
Large screens that a line does not name were inactive; ! = repeats disagree. Unless noted, calls follow the shape of the dose curve; as a rule, active = well fitted curve in the direction sought with a large enough effect; inconclusive = small, poorly fitted or top-dose-only effect, or another doubt; inactive = no such curve, though single readings can be large; an effect the other way counts as inactive or inconclusive.

N#Cc1c2c(c(N3CCN(c4ccccn4)CC3)n3c1nc1ccccc13)CCC2	Sm TGR block 39.8µM, AmpC detergent inconclusive (no result: RE007 growth inh)
Cc1cc(C)n(C(C)CC(=O)NCc2ccc(Cl)cc2)n1 (centres undefined)	none (no result: AmpC no deterg, FBPA Giardia inh, RE007 growth inh)
Cc1ccc(C)c(SCC(=O)NCc2ccco2)c1	none
Cc1cc(C)c(S(=O)(=O)NCC23C=CC(O2)C2C(=O)N(c4ccccc4)C(=O)C23)c(C)c1 (centres undefined)	Sm TGR block 4.5µM, RE007 growth inh 22µM (no result: FBPA Giardia inh)
O=C(NC1CCCCC1)c1ccccc1NC(=S)NC(=O)C1CC1	AmpC detergent inconclusive
CCOC(=O)CSc1nnc(-c2ccco2)n1-c1ccc(C)cc1	Sm TGR block inconclusive
O=C(O)C1Cc2ccccc2CN1C(=O)c1ccco1 (centres undefined)	Sm TGR block inconclusive
O=S(=O)(Nc1cccc(-c2nc3cccnc3s2)c1)c1ccc2c(c1)OCCO2	AmpC no deterg 3.2µM, AmpC detergent inconclusive
COc1ccc(/C=N\NC(=O)c2cc(O)c(O)c(O)c2)cc1COc1ccc(C(=O)OCC(C)C)cc1	AmpC no deterg 10µM, FBPA Giardia inh inconclusive (no result: RE007 growth inh)
Cc1ccc(C(CNS(=O)(=O)c2ccc(F)cc2C)N2CCN(C)CC2)cc1 (centres undefined)	none (no result: FBPA Giardia inh)
CCOC(=O)[C@H]1[C@H]2COc3ccc(Cl)cc3[C@@H]2N2C(=O)CN(Cc3ccco3)C(=O)[C@@]12C	Sm TGR block 16µM (no result: FBPA Giardia inh)
CCCCn1c(=O)[nH]c(=O)c2c1nc(-c1ccc(-c3ccccc3Br)o1)n2CC	Sm TGR block 12.6µM
CCOc1ccc(NC(=O)c2c(NCc3cccs3)sc3c2CCCCC3)cc1	Sm TGR block 7.94µM (no result: AmpC no deterg, FBPA Giardia inh, RE007 growth inh)
COc1ccc(-c2ccc([C@H]3[C@H]4C=CC[C@@H](C)[C@@H]4C(=O)N3Cc3ccccc3)c(F)c2)cc1OC	none
Cc1c(C2(O)CCCCC2)[nH]c2ccc(C(F)(F)F)cc12	RE007 growth inh 40µM (no result: Sm TGR block, AmpC detergent, FBPA Giardia inh)
C[C@@]12C(=O)N(Cc3ccco3)CC(=O)N1[C@H]1c3cc(Cl)ccc3OC[C@@H]1[C@@H]2c1ccccc1	none (no result: Sm TGR block, AmpC detergent, FBPA Giardia inh)
O=S(=O)(c1ccc(OCC(O)CNC23CC4CC(CC(C4)C2)C3)c(Cl)c1)N1CCOCC1 (centres undefined)	none
COC/C=C/C1=CC2=CC(=O)C(C)(OC(=O)c3cnc4ccccc4n3)C(=O)C2=CN1CC(C)C (centres undefined)	FBPA Giardia inh inconclusive (no result: AmpC no deterg, Sm TGR block, AmpC detergent)
CCOc1ccc2[nH]c(=O)c(C(c3nnnn3Cc3ccco3)N3CCC(C)CC3)cc2c1 (centres undefined)	Sm TGR block 45µM, FBPA Giardia inh inconclusive
COc1cc(C(=O)C(=O)c2ccc(OC)c(OC)c2)ccc1O	none (no result: AmpC no deterg, Sm TGR block, AmpC detergent, FBPA Giardia inh)
O=C(c1csnn1)N1CCC[C@@]2(CCN(C(c3ccccc3)c3ccccc3)C2)C1	none (no result: AmpC no deterg, Sm TGR block, AmpC detergent, RE007 growth inh)
Cc1ccc(CNS(=O)(=O)c2cc(F)ccc2CN2C(=O)c3cccnc3C2=O)o1	Sm TGR block 25µM
O=C(O)C1C2CCC(C2)C1C(=O)NCCCn1ccnc1 (centres undefined)	none
O=c1[nH]c2cc3c(cc2cc1C(c1nnnn1CC1CCCO1)N1CCCCCC1)OCCO3 (centres undefined)	Sm TGR block 31.6µM
O=C(Nc1cccc(-c2ccc(N3CCOCC3)nn2)c1)c1ccc([N+](=O)[O-])cc1	AmpC no deterg 32µM (no result: FBPA Giardia inh)
CC(=O)Nc1cccc(NC(=S)Nc2cccc(Cl)c2Cl)c1	none (no result: Sm TGR block)
O=C(CSc1cccc2cccnc12)N1CCCC1	RE007 growth inh 45µM
COc1cc(C(=O)NC2CC(C)(C)CC(C)(C)C2)ccc1OC1CCN(C(C)=O)CC1	none
O=C(COC(=O)C1CC(=O)N(c2ccccc2)C1)c1ccccc1 (centres undefined)	AmpC no deterg 1.41µM, AmpC detergent inconclusive
Clc1ccc(CSc2nnc(/C=C/c3ccccc3)o2)cc1	AmpC no deterg 0.16µM
COc1ccc(C(=O)Nc2ccccc2C(=O)N/N=C/c2ccncc2)cc1OC	RE007 growth inh 8.91µM
COc1ccc(N2C(=O)CC(Sc3ncn[nH]3)C2=O)c(OC)c1 (centres undefined)	Sm TGR block 0.282µM, AmpC detergent inconclusive, FBPA Giardia inh inconclusive
OC1CCCN(CC(O)COc2ccc(-c3ccccc3)cc2)C1 (centres undefined)	none
COC(=O)C1=C(C)NC(=O)/C1=C\c1ccc2c(c1)OCO2	Sm TGR block 35µM, AmpC detergent inconclusive, RE007 growth inh inconclusive
